Screening data deposited in PubChem BioAssay by Broad Institute.
Rows were chosen to be rich in hits. Some 3.8% of all compounds tested hit in one or more screens of this group.
HSF1 activator = increases HSF-1 driven luciferase reporter signal; AID 504408; 1.7% of 300,000 active; NIH3T3-HGL HSF-1 luciferase reporter, MG132, 8 h; 100% = twice DMSO control signal; activation, % at 9 µM;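 active = mean replicate activation of at least 50% with a set share of replicates each reaching 50%; inconclusive = only one of those two conditions met; inactive = mean below 50% and too few replicates reaching it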;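 also: 0% = median of the neutral control wells and 100% = twice that signal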
Wnt bcat act = activates Wnt/beta-catenin signaling in a reporter cell assay; activator, plate reader; activation, % at 9.35 µM; 1.2% of 300,000 active; AID 743398; in the data active = activation above about 30%, passing the limit was not always enough; inconclusive = no clear call, values can overlap the other calls;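 also: 0% = neutral control wells and 100% = positive control wells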
MITF TRPM1 HTS = activators of MITF-driven TRPM1 promoter activity in SK-MEL-5 cells. SK-MEL-5 TRPM1-promoter luciferase, 24 h; % of positive control, neutral wells = 0. activation, % at 12.5 µM. 0.75% of 300,000 active;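 active = mean activation of at least 80% with every replicate also reaching 80%; inconclusive = mean reaches 80% but some replicate falls short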;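 also: 0% = neutral control wells and 100% = parthenolide positive control wells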
HSF1 inhib = HSF1 inhibition. 0.77% of 300,000 active. AID 2098. activity change, negative = inhibition, % at 7.5 µM (by protocol). NIH3T3-HGL HSE-luciferase, MG132-induced, luminescence 8 h; active compounds read low;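 active = more than half of replicate wells show activity change below -50%, luminescence cut by over half; inconclusive = some wells, but at most half, below -50%; inactive = no replicate well below -50%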;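 also: luciferase reports HSF-1 transcriptional activity via heat shock element; 0% = median of DMSO wells and -100% = zero luminescence signal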
esBAF inh = blocks esBAF chromatin remodeling in mouse ES cells; Bmi1-luciferase knock-in reporter, 24 h; 100% = twice the neutral-well signal; reporter increase, % at 12.5 µM; 2% of 350,000 active; in the data active = activation above about 40%; inconclusive = no clear call, values can overlap the other calls;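 also: 0% = median of the plate's neutral control wells and 100% = double that signal; a rise in the Bmi1 reporter signal indicates esBAF inhibition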
* hit, by the source's call; u = inconclusive; x = not tested or not shown.

SMILES	HSF1 activator	Wnt bcat act	MITF TRPM1 HTS	HSF1 inhib	esBAF inh
CC(C)(C)NC(=O)C(=O)N/N=C/c1ccc(Br)cc1	12.6	x	3.7	10.6	x
C=C(C(=O)c1ccccc1)C(C(=C)C(=O)c1ccccc1)c1ccc(OC)cc1	143.1*	-19.0	x	128.6	x
Cc1ccc(S(=O)(=O)ON2C(=O)c3ccccc3C2=O)c(C)c1	x	x	-38.0	x	x
O=C(Nc1nccs1)c1ccc(-c2ccccc2Cl)o1	60.8*	u	47.1	21.2	x
COc1ccc(-n2c(C)c(C(C)=O)c(C(C)=O)c2C)cc1	-72.1	x	5.9	-63.7*	4.2
COc1cc2nc3c4ccccc4n(CC#N)c3nc2cc1OC	17.5	x	x	-0.1	x
Cc1ccn2cc(-c3cccc(NC(=O)c4ccccc4)c3)nc2c1	14.1	17.2	105.0*	10.5	x
Cc1ccc(/C=C/C(=O)c2ccccc2)cc1	1.2	x	97.3*	-3.3	15.5
CN(c1nc(-c2ccccc2)cs1)C1CCS(=O)(=O)C1 (stereo unspecified)	1.0	6.7	44.6	6.5	74.6*
CCn1c(=O)c(C(=O)NCc2ccc(Cl)cc2)c(O)c2ccccc21	8.7	43.1*	x	-4.8	11.8
COc1ccc(NC(=O)c2cc3ccccc3o2)cc1OC	14.8	8.0	35.2	14.4	u
COc1cccc2cc(C(=O)OCC(=O)NC3CCCC(C)C3C)c(=O)oc12 (stereo unspecified)	x	-3.5	55.9	x	63.5*
COc1ccc(Oc2ccc(C(F)(F)F)cc2NC(=O)c2ccc(OC)cc2)cc1	3.2	-1.0	-6.3	-8.6	x
Cc1ccc(NC(=O)O/N=C/c2c(C)nn(C(C)(C)C)c2C)cc1Cl	-94.5	-22.3	x	-93.4*	x
S=C(NCc1cccs1)Nc1cccc2ccccc12	56.4*	3.2	-0.3	31.9	x
Cc1cc(N2CCN(C(=O)c3ccco3)CC2)n2ncnc2n1	0.2	-4.7	8.3	-6.7	x
CCCC(=O)Nc1ccc2nn(-c3ccc(OC)cc3)nc2c1	21.8	-0.9	75.9	22.7	50.0*
COc1ccc(N(/N=C2\Sc3ccccc3C2=O)C(C)=O)cc1	60.4*	u	22.0	26.3	x
Cn1c(=NC(=O)C(C)(C)C)sc2cccc(F)c21	14.3	6.2	18.2	1.4	17.8
CCC(C)c1ccc(NC(=O)C2CCCN(c3ncccn3)C2)cc1 (stereo unspecified)	16.1	x	x	-1.6	48.3*
Cc1ccc(/C=C2\OC(=O)c3ccccc32)cc1	59.3*	22.0	31.7	48.3	73.4*
COc1ccc(C(=O)NCCn2ccc3ccccc32)c(OC)c1	14.5	13.7	50.9	12.2	54.7*
C[C@H](CO)N1C[C@H](C)[C@H](CN(C)Cc2cncnc2)Oc2cc(-c3ccncc3)ccc2S1(=O)=O	x	x	x	x	0.6
Cc1oc(/C=N/NC(=O)CC2(C)OCCO2)cc1Br	-61.6	-0.4	-7.4	-53.2*	7.5
O=c1oc2ccccc2cc1-c1csc(NN=C2CCCCC2)n1	22.7	x	77.2	7.3	66.4*
SMILES	HSF1 activator	Wnt bcat act	MITF TRPM1 HTS	HSF1 inhib	esBAF inh
COC(=O)C(Cc1ccccc1)NC(=O)CNC(=O)c1sc2ccccc2c1Cl (stereo unspecified)	-62.9	-1.2	x	-52.7*	-3.4
COc1ccc(CC(=O)Nc2ccc(-c3cn4cccc(C)c4n3)cc2)cc1OC	35.4	x	-8.7	7.5	6.6
Cc1ccc(-c2cc(N)n(Cc3ccc(Cl)cc3)n2)cc1	-4.8	x	x	10.6	17.0
Nc1nc(SCc2ccc(Cl)cc2)ns1	22.1	x	37.7	7.3	31.8
CCO/C(C)=N/Oc1cnc2ccccc2c1	x	4.2	x	x	65.8*
C[C@H]1CN([C@@H](C)CO)C(=O)Cc2cc(NC(=O)c3ccncc3)ccc2O[C@@H]1CN(C)C(=O)Nc1ccc2c(c1)OCO2	x	x	x	x	1.9
CNC[C@H]1Oc2cc(-c3ccccc3F)ccc2S(=O)(=O)N([C@@H](C)CO)C[C@@H]1C	x	x	x	x	-6.0
C[C@@H]1CCCCO[C@@H](CN(C)Cc2ccc(C(F)(F)F)cc2)[C@H](C)CN([C@H](C)CO)C(=O)c2cc(N(C)C)ccc2O1	x	x	x	x	0.1
COc1cc(-c2nnc(SC/C=C/c3ccccc3)n2N)cc(OC)c1OC	79.2*	-0.4	0.7	45.7	7.3
COc1ccc(C(=O)O/N=C(\N)c2ccc(Br)cc2)cc1	27.8	34.5*	57.2	3.8	58.7*
O=C1c2ccccc2C(Nc2ccccc2)N1c1ccc(Cl)cn1 (stereo unspecified)	x	u	7.2	x	21.9
COc1ccc(NC(=O)Cc2csc(NC(=O)Nc3ccccc3OC)n2)cc1	x	-1.8	x	x	-2.9
CC(C)COC(=S)Nc1ccccc1	15.6	x	50.0	17.4	59.5*
COc1cccc(N2CCN(C(=O)c3ccc4nc(N5CCC(C)CC5)sc4c3)CC2)c1	-48.2	6.4	x	-40.2	x
O=c1[nH]cnc2scc(-c3ccc(-c4ccccc4)cc3)c12	58.0*	x	x	14.1	24.1
COc1ccc(C/C(C)=N/NC(=S)Nc2ccc(Cl)cc2)cc1	-18.0	10.2	2.0	5.8	-3.0
COc1ccc(-c2coc3cc(O[C@@H]4O[C@H](CO)[C@@H](O)[C@H](O)[C@H]4O)c(OC)cc3c2=O)cc1	x	24.8	46.1	x	46.6*
Oc1c(CNc2ccccc2)cc(COCc2ccccc2)c2cccnc12	x	-0.1	-49.9	x	-12.9
O=C(N1CCCCCC1)N1CCN(S(=O)(=O)c2ccccc2)CC1	-2.0	x	-6.6	-4.3	-4.0
CCCCCC1(C)NC(=S)N(c2ccccc2)N1 (stereo unspecified)	22.9	-0.1	1.3	-1.6	x
COc1ccc(CCNc2cc(C)nc3c(-c4ccccc4)c(C)nn23)cc1OC	13.2	-0.1	4.8	1.6	-1.5
COc1ccc(-c2cn(CC[C@H]3CC[C@H](NC(=O)NC(C)C)[C@@H](CO)O3)nn2)cc1	x	x	x	x	-5.1
COc1ccc(NC(=O)N(C)C[C@@H]2Oc3ccc(N(C)C)cc3C(=O)N([C@H](C)CO)C[C@H]2C)cc1	x	x	x	x	-7.2
Cc1cc(-c2ccccc2)nc(N/N=C/c2ccccc2F)n1	24.1	11.1	x	12.4	55.9*
Cc1cc(C(=O)Nc2ccc(Cl)cc2)n(-c2ccccc2)n1	11.4	5.7	28.7	4.0	9.0
SMILES	HSF1 activator	Wnt bcat act	MITF TRPM1 HTS	HSF1 inhib	esBAF inh
CC(C)NC(=O)N1C[C@@H]2[C@H](c3ccccc31)[C@@H](CO)N2C(=O)C1CCCC1	x	x	x	x	-1.7
COc1cc2ccccc2cc1C(=O)NCC(c1cccs1)N(C)C (stereo unspecified)	31.4	28.2	122.9*	19.5	x
CC(C)C#Cc1ccc2c(c1)O[C@H](CN(C)C(=O)c1cnccn1)[C@H](C)CN([C@H](C)CO)S2(=O)=O	x	x	x	x	4.7
C[C@@H]1CN([C@@H](C)CO)C(=O)c2cc(C3=CCCCC3)cnc2O[C@H]1CN(C)C(=O)c1ccccc1	x	x	x	x	3.2
N#CC(Cc1cccs1)c1nc2ccccc2[nH]1 (stereo unspecified)	x	1.4	x	x	11.3
O=C(CCCCn1c(=O)[nH]c2ccsc2c1=O)NCCc1ccccc1	-17.1	37.3*	10.1	-2.0	3.1
